Compound activity deposited in PubChem by National Center for Advancing Translational Sciences (NCATS).
Compounds with a hit are over-represented: about 7.4% of the library has one in this group of screens.
SMN2 splice up: SMN2 splice variant enhancement. Potency, µM (doses to about 46.1 µM), hits mostly activators. 2.8% of 210,000 active. HEK293 SMN2-luciferase splicing reporter, luminescence, 30-36 h. AID 1458; note: nearly all actives have a fitted effect of over 55% in size
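qHTS luciferase splicing reporter: luminescence rises when SMN2 exon 7 is included in transfected HEK293 cells. Compound exposure lasted 30-36 h at 37C, with 4.5 mM final sodium butyrate as control, followed by a ONE-Glo read.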
FLuc counter: inhibits or activates purified firefly luciferase, miR-21 counter-screen; 6.9% of 360,000 active; purified FLuc, Km substrates, luminescence inhibition; Potency, µM (doses to about 57.5 µM), most hits filed as inhibitors; P08659; note: nearly all actives have a fitted effect of over 55% in size
Target sequence (P08659 whole entry, looked up): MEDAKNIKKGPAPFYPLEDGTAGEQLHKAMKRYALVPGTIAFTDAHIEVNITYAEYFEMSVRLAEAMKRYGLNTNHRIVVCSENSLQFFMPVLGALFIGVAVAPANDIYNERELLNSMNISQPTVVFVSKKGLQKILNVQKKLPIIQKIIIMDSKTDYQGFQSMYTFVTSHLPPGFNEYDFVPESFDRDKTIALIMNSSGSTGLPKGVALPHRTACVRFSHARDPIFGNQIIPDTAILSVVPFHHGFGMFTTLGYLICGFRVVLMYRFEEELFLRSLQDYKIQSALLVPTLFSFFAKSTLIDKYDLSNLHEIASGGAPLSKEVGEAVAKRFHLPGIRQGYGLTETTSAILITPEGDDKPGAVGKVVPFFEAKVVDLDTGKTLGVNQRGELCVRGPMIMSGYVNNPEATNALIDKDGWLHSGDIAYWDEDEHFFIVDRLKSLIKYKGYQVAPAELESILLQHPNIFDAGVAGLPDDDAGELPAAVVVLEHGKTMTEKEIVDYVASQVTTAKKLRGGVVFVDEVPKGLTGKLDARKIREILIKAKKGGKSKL
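Biochemical qHTS of compounds, final roughly 60 µM downward over six points, against 10 nM purified firefly luciferase using Km concentrations of substrates (10 uM D-luciferin, 10 uM ATP) in Tris acetate pH 7.5 buffer; luminescence output.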
Luc counter: counter-screen: inhibitors of Kinase-Glo firefly luciferase; Q27757; Kinase-Glo luciferase, ATP luminescence, 8 min; Potency, µM (series often up to 38.3 µM), actives largely listed as inhibitors; 0.28% of 200,000 active; AID 1379; note: nearly all actives have a fitted effect of over 60% in size
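Kinase-Glo luciferase light output from ATP and luciferin was measured with 10 uM ATP, within the enzyme's linear range. Buffer: 50 mM imidazole pH 7.2, 50 mM KCl, 7 mM MgCl2, 0.01% Tween 20, 0.05% BSA; luminescence read after 8 min at ambient temperature.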
Rab9 promoter act: activates the Rab9 promoter | Huh7 Rab9 promoter-luciferase reporter, luminescence, 24 h | Potency, µM (titrated, usually from 9.22 µM), actives largely listed as activators | 2.8% of 320,000 active | AID 485297; note: nearly all actives have a fitted effect of over 60% in size
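Cell-based reporter: Huh7 stable for Rab9 promoter-driven luciferase, plated in reduced-serum medium with 10% FBS at 1500 cells/well, compound-treated 24 h at 37 °C, luminescence read after 10 min reagent.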
ELG1 genotox: inducers of genotoxicity in HEK293T ELG1-luciferase cells; Potency, µM (series often up to 46 µM), most hits filed as activators; HEK293T ELG1-luciferase reporter, luminescence, 16 h; 1.3% of 330,000 active; note: nearly all actives have a fitted effect of over 60% in size
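HEK293T cells expressing luciferase-tagged ELG1 were exposed to compound or DMSO vehicle for 16 hr at 37 °C and 5% CO2. Luciferase activity was then measured with ONE-Glo after 30 min at room temperature.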
NPC1 promoter act: activates the NPC1 promoter; Huh7 NPC1 promoter luciferase reporter, 24 h; 2.4% of 320,000 active; AID 485313; Potency, µM (series often up to 9.22 µM), actives largely listed as activators; note: nearly all actives have a fitted effect of over 60% in size
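Readout is luciferase luminescence, reflecting NPC1 promoter activation in stably transfected Huh7 cells after 24 h compound exposure at 37 °C in reduced-serum medium with 10% FBS.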
A number is an active result; [ ] = another dose, or the depositor's remark. Calls come from the whole dose curve; as a rule, active = well fitted curve in the direction sought with a large enough effect; inconclusive = small, poorly fitted or top-dose-only effect, or another doubt; inactive = no such curve, though single readings can be large; an effect the other way counts as inactive or inconclusive.

Screening O=C(CSc1nnc(COc2ccc(Br)cc2)o1)NC1CCCCC1 returned FLuc counter inactive, Rab9 promoter act inactive, ELG1 genotox inactive and NPC1 promoter act inactive.
For CCOC(=O)c1cc2c(s1)-c1c(C)cccc1OC2 the results were SMN2 splice up inactive, FLuc counter 13.5µM, Luc counter inactive, Rab9 promoter act inconclusive, ELG1 genotox inconclusive and NPC1 promoter act inconclusive.
Screening O=C(O)CCCN1C(=O)/C(=C\C(Cl)=C\c2ccccc2)SC1=S returned FLuc counter 9.53µM, Rab9 promoter act inactive, ELG1 genotox inactive and NPC1 promoter act inactive.
`COc1cccc(/C=C2\N=C3CCCCCN3C2=O)c1` gave SMN2 splice up inactive, FLuc counter 13µM, Luc counter inactive, Rab9 promoter act inactive, ELG1 genotox inconclusive and NPC1 promoter act inactive.
Screening CN(C)c1nc(NCc2ccccc2)nc(N/N=C/c2ccc(Br)cc2)n1 returned SMN2 splice up inactive, FLuc counter inactive, Luc counter inactive, Rab9 promoter act inactive, ELG1 genotox inactive and NPC1 promoter act inactive.
`O=C(COc1ccc(Cl)cc1)OCc1csc(Nc2ccccc2)n1` gave SMN2 splice up inactive, FLuc counter inactive, Luc counter inactive, Rab9 promoter act inactive, ELG1 genotox inactive and NPC1 promoter act inactive.
CC(C)Oc1ccc(C(=O)NCCCNC(=O)c2ccccn2)cc1 was read as FLuc counter inconclusive, Rab9 promoter act inactive, ELG1 genotox inactive and NPC1 promoter act inactive.
For CCOCCn1ccc2c(OCC(=O)Nc3cccc(F)c3)cccc2c1=O the results were FLuc counter inactive.
For COc1ccc(NC(=S)NNC(=O)c2cccs2)cc1 the results were SMN2 splice up inactive, FLuc counter inactive, Luc counter inactive, Rab9 promoter act 3.98µM, ELG1 genotox inconclusive and NPC1 promoter act inactive.
`CC(=O)Nc1ccc(NC(=O)CCN2C(=O)c3ccccc3C2=O)cc1` gave FLuc counter inactive, Rab9 promoter act inactive, ELG1 genotox inactive and NPC1 promoter act inactive.
For CN(C)CCSc1nnc(-c2ccccc2)o1 the results were SMN2 splice up 10µM, FLuc counter inconclusive, Luc counter inactive, Rab9 promoter act inactive, ELG1 genotox 13µM and NPC1 promoter act inactive.
Screening O=C(COc1ccccc1)Nc1ccc(-c2ccc(N3CCOCC3)nn2)cc1 returned FLuc counter inconclusive, Rab9 promoter act 2.2µM, ELG1 genotox inconclusive and NPC1 promoter act inconclusive.
`CCn1c(SCC(=O)Nc2cc(C(C)(C)C)nn2-c2ccccc2)nnc1-c1cccs1` gave SMN2 splice up inactive, FLuc counter inactive, Luc counter inactive, Rab9 promoter act inactive, ELG1 genotox inactive and NPC1 promoter act inactive.
`Cc1cc(C)c2oc(=O)cc(CN3CCCCC3)c2c1` gave FLuc counter inactive, Rab9 promoter act inactive, ELG1 genotox inactive and NPC1 promoter act inactive.
For COc1cc(/C=N/NC(=O)C[n+]2ccccc2)cc(OC)c1OC the results were SMN2 splice up inactive, FLuc counter inactive, Luc counter inactive, Rab9 promoter act inactive, ELG1 genotox inactive and NPC1 promoter act inactive.
Screening CC(=O)c1sc(-c2ccc(Cl)cc2)cc1N returned FLuc counter inconclusive, Rab9 promoter act inactive, ELG1 genotox inconclusive and NPC1 promoter act inactive.
Cc1ccc2cc3c(nc2c1)N(Cc1ccco1)CC3 was read as SMN2 splice up inactive, FLuc counter 19µM, Luc counter inactive, Rab9 promoter act inactive, ELG1 genotox inconclusive and NPC1 promoter act inactive.
For CCn1c(Cc2ccccc2)nnc1SCC(=O)Nc1nnc(-c2ccccc2)s1 the results were SMN2 splice up 0.11µM, FLuc counter inconclusive, Luc counter inactive, Rab9 promoter act inactive, ELG1 genotox inactive and NPC1 promoter act inactive.
`CCCCCc1ccc(-c2cn(Cc3ccc(C)cc3)nn2)cc1` gave FLuc counter inconclusive, Rab9 promoter act 3.55µM, ELG1 genotox inactive and NPC1 promoter act inconclusive.
CCOc1ccc(N2C(=O)CC(SC(=NC)Nc3ccc(F)cc3)C2=O)cc1 (stereo not drawn) was read as SMN2 splice up inactive, FLuc counter inactive, Luc counter inactive, Rab9 promoter act inactive, ELG1 genotox inactive and NPC1 promoter act inactive.
Cc1cc(O)c(-c2cc(C(=O)NCc3ccc4c(c3)OCO4)[nH]n2)cc1C was read as SMN2 splice up inactive, FLuc counter inactive, Luc counter inactive, Rab9 promoter act inactive, ELG1 genotox inactive and NPC1 promoter act inactive.
`COc1cc(OC)cc(C(=O)NNC(=S)Nc2ccccc2OC)c1` gave SMN2 splice up inactive, FLuc counter 21µM, Luc counter inactive, Rab9 promoter act inactive, ELG1 genotox inactive and NPC1 promoter act inactive.
`CCOC(=O)CNc1c(-c2ccc(Cl)cc2)nc2cnccn12` gave SMN2 splice up inactive, FLuc counter inactive, Luc counter inactive, Rab9 promoter act inactive, ELG1 genotox inactive and NPC1 promoter act inactive.
`COc1ccc2c(c1)c(=O)c(C(=O)c1ccc(C)cc1)cn2Cc1ccccc1F` gave SMN2 splice up inactive and FLuc counter inactive.
Screening COc1ccc(-c2nc(SCC(=O)N(CC(C)C)c3c(N)n(Cc4ccccc4)c(=O)[nH]c3=O)n[nH]2)cc1 returned FLuc counter 1.9µM, Rab9 promoter act inactive, ELG1 genotox inactive and NPC1 promoter act inactive.
